According to PubChem BioAssay (NCATS):
Inconclusive results are not listed. Activity calls are given as the source filed them. The call rests on the fitted dose curve; in most records, active means well fitted cell-killing curve with a large enough effect; inconclusive means small, poorly fitted or top-dose-only effect, or effect the other way; inactive means flat fitted curve, though single readings scatter.

Columns and labels:
Assay in all cases: Primary qHTS to identify gynecologic anti-cancer compounds using libraries of approved drugs and bioactive compounds (AID 1345084); further: nearly all actives have a fitted effect of over 55% in size
C33A = settings: Gynecologic cancer cell panel viability, ATPlite luminescence, 48 h; series mostly up to 57.5 µM
How it was run: (§1)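 Five-concentration response, 48 h; readout is ATP-driven luciferase luminescence.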

CAOV3 = settings: Gynecologic cancer cell panel viability, ATPlite luminescence, 48 h; series mostly up to 57.5 µM
How it was run: as §1

CASKI = settings: Gynecologic cancer cell panel viability, ATPlite luminescence, 48 h; series mostly up to 57.5 µM
How it was run: as §1

Es-2 = settings: Gynecologic cancer cell panel viability, ATPlite luminescence, 48 h; series mostly up to 57.5 µM
How it was run: as §1

HeLa = settings: Gynecologic cancer cell panel viability, ATPlite luminescence, 48 h; series mostly up to 57.5 µM
How it was run: as §1

Hek293T = settings: Gynecologic cancer cell panel viability, ATPlite luminescence, 48 h, control line for the selectivity index; series mostly up to 57.5 µM
How it was run: as §1

JEG-3 = settings: Gynecologic cancer cell panel viability, ATPlite luminescence, 48 h; series mostly up to 57.5 µM
How it was run: as §1

OV90 = settings: Gynecologic cancer cell panel viability, ATPlite luminescence, 48 h; series mostly up to 57.5 µM
How it was run: as §1

PA-1 = settings: Gynecologic cancer cell panel viability, ATPlite luminescence, 48 h; series mostly up to 57.5 µM
How it was run: as §1

Tov-21-G = settings: Gynecologic cancer cell panel viability, ATPlite luminescence, 48 h; series mostly up to 57.5 µM
How it was run: as §1

Tov112D = settings: Gynecologic cancer cell panel viability, ATPlite luminescence, 48 h; series mostly up to 57.5 µM
How it was run: as §1
On the % scale 0 is the no-effect control and ±100 the full control effect.

C[C@@H]1O[C@@H](O[C@@H]2[C@@H](O)[C@H](O[C@H]3[C@H](O[C@H]4CC[C@@]5(C)C(CC[C@]6(C)C5CC=C5[C@@H]7CC(C)(C)CC[C@]7(C(=O)O[C@@H]7O[C@H](CO)[C@@H](O)[C@H](O)[C@H]7O[C@@H]7O[C@@H](C)[C@H](O[C@@H]8O[C@@H](C)[C@H](O)[C@@H](O)[C@H]8O)[C@@H](O)[C@H]7O)CC[C@]56C)[C@@]4(C)CO)O[C@H](C(=O)O)[C@@H](O)[C@@H]3O)O[C@H](CO)[C@H]2O)[C@H](O)[C@H](O)[C@H]1O (stereo not given in full)
inactive: activity change, negative = cytotoxicity (C33A) 0.245% [at 6.55 µM] | activity change, negative = cytotoxicity (CAOV3) 5.38% [at 6.55 µM] | activity change, negative = cytotoxicity (CASKI) 3.98% [at 6.55 µM] | activity change, negative = cytotoxicity (Es-2) -0.113% [at 6.55 µM] | activity change, negative = cytotoxicity (HeLa) 1.1% [at 6.55 µM] | activity change, negative = cytotoxicity (Hek293T) 2.2% [at 6.55 µM] | activity change, negative = cytotoxicity (JEG-3) 8.58% [at 6.55 µM] | activity change, negative = cytotoxicity (OV90) 6.41% [at 6.55 µM] | activity change, negative = cytotoxicity (PA-1) 2.55% [at 6.55 µM] | activity change, negative = cytotoxicity (Tov-21-G) -1.58% [at 6.55 µM] | activity change, negative = cytotoxicity (Tov112D) 10.3% [at 6.55 µM]

CC1OC(OC2C(OC3C(O[C@H]4CC[C@@]5(C)C(CC[C@]6(C)C5C(=O)C=C5C7CC(C)(C)CC(O)[C@]7(C)CC[C@]56C)C4(C)C)OC(C(=O)O)C(O)C3O)OCC(O)C2O)C(O)C(O)C1O (stereo not given in full)
inactive: activity change, negative = cytotoxicity (C33A) -11.1% [at 11.6 µM] | activity change, negative = cytotoxicity (CAOV3) -11.1% [at 11.6 µM] | activity change, negative = cytotoxicity (CASKI) -7.33% [at 11.6 µM] | activity change, negative = cytotoxicity (Es-2) -2.72% [at 11.6 µM] | activity change, negative = cytotoxicity (HeLa) 6.46% [at 11.6 µM] | activity change, negative = cytotoxicity (Hek293T) -13.7% [at 11.6 µM] | activity change, negative = cytotoxicity (JEG-3) -7.16% [at 11.6 µM] | activity change, negative = cytotoxicity (OV90) -4.31% [at 11.6 µM] | activity change, negative = cytotoxicity (PA-1) -3.12% [at 11.6 µM] | activity change, negative = cytotoxicity (Tov-21-G) 2.59% [at 11.6 µM] | activity change, negative = cytotoxicity (Tov112D) -1.77% [at 11.6 µM]

CC(C)=CCC(O)/C(C)=C/CO[C@@H]1O[C@H](CO)[C@@H](O)[C@H](O)[C@H]1O (stereo not given in full)
inactive: Potency (C33A) | Potency (CAOV3) | Potency (CASKI) | Potency (Es-2) | Potency (HeLa) | Potency (Hek293T) | Potency (JEG-3) | Potency (OV90) | Potency (PA-1) | Potency (Tov-21-G) | Potency (Tov112D)

CCCC1(c2ccccc2)NC(=O)N(CC(=O)N(C)Cc2c(F)cccc2Cl)C1=O (stereo not given)
inactive: Potency (C33A) | Potency (CAOV3) | Potency (CASKI) | Potency (Es-2) | Potency (HeLa) | Potency (Hek293T) | Potency (JEG-3) | Potency (OV90) | Potency (PA-1) | Potency (Tov-21-G) | Potency (Tov112D)

CC(=O)O[C@@H]1[C@@H](O)[C@H](O[C@H]2CC[C@]34C[C@]35CC[C@]3(C)[C@@H]([C@@]6(C)CC[C@@H](C(C)(C)O)O6)[C@@H](O)C[C@@]3(C)[C@@H]5C[C@H](O[C@@H]3O[C@H](CO)[C@@H](O)[C@H](O)[C@H]3O)[C@H]4C2(C)C)OC[C@H]1O
inactive: Potency (C33A) | Potency (CAOV3) | Potency (CASKI) | Potency (Es-2) | Potency (HeLa) | Potency (Hek293T) | Potency (JEG-3) | Potency (OV90) | Potency (PA-1) | Potency (Tov-21-G) | Potency (Tov112D)

C[C@@]1(O)[C@H](O)[C@@H](CO)O[C@H]1n1ccc(N)nc1=O
inactive: Potency (C33A) | Potency (CAOV3) | Potency (CASKI) | Potency (Es-2) | Potency (HeLa) | Potency (Hek293T) | Potency (JEG-3) | Potency (OV90) | Potency (PA-1) | Potency (Tov-21-G) | Potency (Tov112D)

Cc1cc(C(=O)N2CCCCc3ccccc32)ccc1CNC(=O)N1CCC[C@H]1C(=O)N(C)C
inactive: Potency (C33A) | Potency (CAOV3) | Potency (CASKI) | Potency (Es-2) | Potency (HeLa) | Potency (Hek293T) | Potency (JEG-3) | Potency (OV90) | Potency (PA-1) | Potency (Tov-21-G) | Potency (Tov112D)

OCCc1ccc(O[C@@H]2O[C@H](CO)[C@@H](O)[C@H](O)[C@H]2O)cc1
inactive: Potency (C33A) | Potency (CAOV3) | Potency (CASKI) | Potency (Es-2) | Potency (HeLa) | Potency (Hek293T) | Potency (JEG-3) | Potency (OV90) | Potency (PA-1) | Potency (Tov-21-G) | Potency (Tov112D)

OC[C@H]1O[C@@H](O[C@H]2[C@H](OCc3ccccc3)O[C@H](CO[C@@H]3OC[C@@H](O)[C@H](O)[C@H]3O)[C@@H](O)[C@@H]2O)[C@H](O)[C@@H](O)[C@@H]1O
inactive: Potency (C33A) | Potency (CAOV3) | Potency (CASKI) | Potency (Es-2) | Potency (HeLa) | Potency (Hek293T) | Potency (JEG-3) | Potency (OV90) | Potency (PA-1) | Potency (Tov-21-G) | Potency (Tov112D)

CC(=O)OC1C[C@@]2(C)[C@@H](CC[C@@H](C)[C@]23Cc2c(O)cc4c(c2O3)CNC4=O)C(C)(C)[C@@H]1O (stereo not given in full)
inactive: Potency (C33A) | Potency (CAOV3) | Potency (CASKI) | Potency (Es-2) | Potency (HeLa) | Potency (Hek293T) | Potency (JEG-3) | Potency (OV90) | Potency (PA-1) | Potency (Tov-21-G) | Potency (Tov112D)

COC(=O)C(C)C1CCC2(C)C(=O)C=CC(C)(O)C2C1O (stereo not given)
inactive: Potency (C33A) | Potency (CAOV3) | Potency (CASKI) | Potency (Es-2) | Potency (HeLa) | Potency (Hek293T) | Potency (JEG-3) | Potency (OV90) | Potency (PA-1) | Potency (Tov-21-G) | Potency (Tov112D)

CC1(C)CC[C@]2(C(=O)O[C@@H]3O[C@H](CO)[C@@H](O)[C@H](O)[C@H]3O)CC[C@]3(C)C(=CCC4[C@@]5(C)C[C@@H](O)[C@H](O)[C@](C)(C(=O)O)C5CC[C@]43C)C2C1O (stereo not given in full)
inactive: Potency (C33A) | Potency (CAOV3) | Potency (CASKI) | Potency (Es-2) | Potency (HeLa) | Potency (Hek293T) | Potency (JEG-3) | Potency (OV90) | Potency (PA-1) | Potency (Tov-21-G) | Potency (Tov112D)

O=C(c1ccc2nccnc2c1)N1CCCCC1
inactive: Potency (C33A) | Potency (CAOV3) | Potency (CASKI) | Potency (Es-2) | Potency (HeLa) | Potency (Hek293T) | Potency (JEG-3) | Potency (OV90) | Potency (PA-1) | Potency (Tov-21-G) | Potency (Tov112D)

C=CC1(C)CC(OC(=O)/C(C)=C\COC(C)=O)C(C(=C)C(=O)O)C(O)C1C(=C)CO (stereo not given)
inactive: Potency (C33A) | Potency (CAOV3) | Potency (CASKI) | Potency (Es-2) | Potency (HeLa) | Potency (Hek293T) | Potency (JEG-3) | Potency (OV90) | Potency (PA-1) | Potency (Tov-21-G) | Potency (Tov112D)

CO[C@H]1O[C@@H]2O[C@]3(C)CC[C@H]4[C@H](C)CC[C@@H]([C@H]1C)[C@@]24OO3
inactive: Potency (C33A) | Potency (CAOV3) | Potency (CASKI) | Potency (Es-2) | Potency (HeLa) | Potency (Hek293T) | Potency (JEG-3) | Potency (OV90) | Potency (PA-1) | Potency (Tov-21-G) | Potency (Tov112D)
